CHRM1 agonist: human M1 muscarinic receptor agonists, primary screen, Fluo-8 calcium fluorescence, CHO-K1 cells, HTS; Muscarinic acetylcholine receptor M1 (Homo sapiens), P11229; CHO-K1 hM1, agonist mode; 0% DMSO, 100% acetylcholine EC100; activation, % at 3 µM; 360,000 tested, 0.33% active; AID 588814, 2011;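 active = activation above the run's mean compound activation plus 3 SD, cut at about 16% in these data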;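 also: peak over basal fluorescence ratio within a 140 s kinetic read after compound addition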
Target sequence (P11229 whole entry, looked up): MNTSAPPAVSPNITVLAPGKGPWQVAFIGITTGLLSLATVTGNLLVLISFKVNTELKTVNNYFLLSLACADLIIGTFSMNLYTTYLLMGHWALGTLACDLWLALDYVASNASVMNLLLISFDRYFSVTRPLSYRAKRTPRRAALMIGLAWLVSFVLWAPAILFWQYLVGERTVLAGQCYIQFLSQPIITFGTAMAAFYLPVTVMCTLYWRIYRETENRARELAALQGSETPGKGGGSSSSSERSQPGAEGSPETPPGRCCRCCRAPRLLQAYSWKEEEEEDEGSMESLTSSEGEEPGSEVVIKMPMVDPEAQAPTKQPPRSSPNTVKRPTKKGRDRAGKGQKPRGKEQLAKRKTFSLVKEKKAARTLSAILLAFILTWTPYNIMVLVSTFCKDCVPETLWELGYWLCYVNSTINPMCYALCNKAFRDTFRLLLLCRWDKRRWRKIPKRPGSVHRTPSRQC
CHO-K1 Ca antag: nonselective inhibitor or artifact in parental CHO-K1 cells; inhibition, % at 3 µM; 360,000 tested, 0.6% active; ATP-induced calcium, Fluo-8 fluorescence;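 active = inhibition above a per-plate cutoff, the plate's mean sample inhibition plus 3 SD, cut at about 24% in these data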
M1 PAM: human M1 muscarinic receptor positive allosteric modulators, primary screen, CHO-K1 cells, Fluo-8 calcium fluorescence, 1536-well. Muscarinic acetylcholine receptor M1 (Homo sapiens), P11229. CHO-K1 hM1, ACh EC20; 0% = ACh EC20, 100% = maximal ACh. activation, % at 3 µM. 360,000 tested, 0.088% active. AID 588819, 2011; in the data active = activation above about 19%, passing the limit was not always enough
CHO-K1 Ca ag: counter-screen for M1 agonists: effect in parental CHO-K1 cells; Fluo-8 calcium fluorescence; scaled to maximal ATP response, vehicle zero; activation, % at 3 µM; 360,000 tested, 0.48% active; in the data active = activation above about 15%;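 also: untransfected CHO-K1 host cells lacking M1 receptor as counterscreen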
M1 PAM parental: nonselective calcium activators in parental CHO-K1 cells, primary screen, counter-screen for M1 PAM project, cell-based, Fluo-8 calcium fluorescence, full deck, 1536-well; 360,000 tested, 0.02% active; ATP EC20; 0% at ATP EC20, 100% at ATP max; activation, % at 3 µM; AID 602247, 2012;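 active = activation above the run cutoff, the mean activation of all test compounds plus 3 SD, cut at about 40% in these data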;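 also: peak over basal fluorescence ratio in a 140 s read after ATP addition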
M1 antag: human M1 muscarinic receptor antagonists, primary screen, CHO-K1 cells, Fluo-8 calcium fluorescence, 1536-well; CHO-K1 hM1, ACh EC80 antagonist; 360,000 tested, 1.3% active; Muscarinic acetylcholine receptor M1 (Homo sapiens), P11229; inhibition, % at 3 µM; AID 588852, 2011;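 active = percent inhibition above its own plate's cutoff, namely the mean of that plate's compound wells plus 3 SD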;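 also: peak over basal fluorescence ratio during 140 s after agonist addition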
A number is an active result; – = inactive. The list is not random: actives were taken first. Their share in the collection is about 2.3%.

SMILES | CHRM1 agonist | CHO-K1 Ca antag | M1 PAM | CHO-K1 Ca ag | M1 PAM parental | M1 antag
CN(C)C(CNC(C(=O)Nc1ccc([N+](=O)[O-])cc1Br)c1ccccc1)c1ccccc1 (stereo not given) | – | – | – | – | – | –
CCN(C(=O)COC(=O)/C=C/c1ccc(OC)c(OC)c1)c1c(N)n(Cc2ccccc2)c(=O)[nH]c1=O | – | – | – | – | – | –
O=C(NC1CCCCC1)c1ccc(-c2cccc([N+](=O)[O-])c2)o1 | – | – | – | – | – | –
CCN(CC)CCCNC(=O)CNC(=O)c1nn(-c2ccc(OC)cc2)c(=O)c2ccccc12 | – | – | – | – | – | 45
CC(CN1CCOCC1)OC(=O)C(C)(c1ccccc1)c1ccccc1 (stereo not given) | – | – | – | – | – | –
CCOC(=O)C1CCCN(C2CC(=O)N(c3cccc(C(F)(F)F)c3)C2=O)C1 (stereo not given) | 65.1 | – | – | – | – | 39.6
Cc1cc(C)c(S(=O)(=O)NC(CC(=O)O)c2cccc([N+](=O)[O-])c2)c(C)c1 (stereo not given) | – | 25.0 | – | – | – | –
O=C(CN1CCN(CCOCCO)CC1)N1c2ccccc2Sc2ccc(Cl)cc21 | – | – | – | – | – | 93
Cc1ncc(C[n+]2csc(CCOC(=O)CC34CC5CC(CC(C5)C3)C4)c2C)c(N)n1 | – | – | – | – | – | –
Cc1ccc(S(=O)(=O)Nc2c(C)nc3nc[nH]n3c2=O)c(C)c1 | – | – | – | – | – | –
C#CC(=O)CC1(CN(Cc2ccccc2)C(=O)OC(C)(C)C)CCCCC1 | – | – | – | – | – | 34
O=C(Nc1cccc(F)c1)c1c(F)c(F)c(F)c(F)c1F | – | 24 | – | – | – | –
CCOc1ccc(N(CC(=O)Nc2ccccc2OC)S(=O)(=O)c2ccccc2)cc1 | – | – | – | 18 | – | –
OCCNCc1c(OCc2ccc(Cl)cc2)ccc2ccccc12 | – | – | – | 23.7 | – | –
CC(NCC(O)COc1ccc(Br)cc1)c1ccccc1 (stereo not given) | – | – | – | – | – | 74.7
O=C(NC1CCCCCCC1)c1cc(COc2ccc3ncccc3c2)on1 | – | 29 | – | – | – | 49
COc1ccc(C(=O)NC(=O)CSc2nc3nc(C)cc(C)n3n2)cc1 | – | – | – | – | – | –
OC(CNC1CCCc2ccccc21)COc1ccc2ccccc2c1 (stereo not given) | – | – | – | – | – | –
CCN(CC)CCOC(=O)C(c1ccccc1)c1ccccc1 | – | – | – | – | – | 96
O=C(c1[nH]c(C(F)(F)F)nc1-c1ccccc1)N1CCCCC1 | – | 26 | – | – | – | –
NC(=O)c1ccc(NC(=O)COC(=O)c2ccc3c(c2)OCCO3)cc1 | – | – | – | 20 | – | –
CCN(c1ccccc1)S(=O)(=O)c1cc(C(=O)NCC(c2ccc(OC)cc2)N(C)C)ccc1C (stereo not given) | 36 | – | – | – | – | 55
O=C1C(CSCc2ccccc2)NC(=S)N1c1ccccc1 (stereo not given) | – | – | – | – | – | –
O=[N+]([O-])c1cccc(OCCN2CCC(Cc3ccccc3)CC2)c1 | – | – | – | – | – | 91.2
Cc1cccc(Nc2nc(N)nc(CCl)n2)c1 | – | – | – | 20 | – | –
Cc1cc(C)cc(NC(=O)Nc2ccc3c(c2)N(C)C(=O)CS3)c1 | – | – | – | – | – | 44
O=C(O)c1cc(Cl)ccc1-c1ccc(/C=C/c2cc(C(F)(F)F)[nH]c(=O)n2)o1 | – | – | – | 26 | – | –
Cc1cc(C(=O)NC2CCCc3c2cnn3-c2ccc(C(C)(C)C)cc2)nn1C (stereo not given) | – | 25 | – | – | – | 33
O=C(NCc1cccc(C(F)(F)F)c1)c1c[nH]c(=O)s1 | – | – | – | – | – | –
O=C(Nc1nc2ccccc2s1)C1c2ccccc2Oc2ccccc21 | – | – | – | – | – | –

High-throughput results deposited in PubChem BioAssay by The Scripps Research Institute Molecular Screening Center.
